High-throughput results (PubChem)
A selection: hits, their analogues and other compounds. The true share with any hit is near 8%.
Marburg entry inh – qHTS for inhibitors of binding or entry into cells for Marburg Virus; Marburg virus pseudotyped entry inhibition, cell reporter; AID 540276, 2011; Potency, µM (titrated, usually from 37.8 µM), for inactives: at the highest dose activity change, negative = inhibition, most hits filed as inhibitors; actives 1.8% (n = 300,000); calls by dose curve; tested in HEK293 cells; also: potency is read from the fitted curve at half-maximal effect; % is scaled to controls: 0 for no effect and ±100 for the full control effect
HCMV antiviral – qHTS Assay for inhibitors of the human cytomegalovirus (HCMV); HFF cells, HCMV-luciferase reporter, 72 h; stronger effect = lower value; activity change, negative = inhibition, % at 57.5 µM; actives 4.5% (n = 410,000); in the data active = activity change below about -60%; inconclusive = no clear call, values can overlap the other calls; inactive = above about -39%; also: % is scaled to controls: 0 for no effect and ±100 for the full control effect
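Compounds were evaluated in HFFs infected with an HCMV luciferase reporter virus (MOI 1 PFU/cell). Luciferase in lysates collected 72 h post infection served as the replication measure.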
HCV inhibitor – qHTS Assay for Inhibitors of Hepatitis C Virus (HCV); Huh7.5.1 HCVcc-Cre infection, luciferase reporter, 44 h; Potency, µM (doses to about 41.8 µM), for inactives: top-dose activity change, negative = inhibition, actives largely listed as inhibitors; actives 3.4% (n = 340,000); AID 651820, 2012; active = well fitted inhibition curve with a large enough effect; inconclusive = small, poorly fitted or top-dose-only effect, or another doubt; inactive = no such curve, though single readings can be large or run the other way; also: potency is read from the fitted curve at half-maximal effect; % is scaled to controls: 0 for no effect and ±100 for the full control effect
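After 44 h co-culture of compound, cells and HCVcc-Cre (~0.5 moi), substrate is added for 15 min at room temperature and luciferase measured over 15 sec. Cells were seeded at 1,000/well and pre-cultured 4 h.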
LASV entry inh – qHTS for Inhibitors of binding or entry into cells for Lassa Virus; actives 1.2% (n = 300,000); Lassa virus pseudotype entry inhibition, cell reporter; Potency, µM (titrated, usually from 37.9 µM), inactives show top-dose activity change, negative = inhibition, most hits filed as inhibitors; AID 540256, 2011; calls by dose curve; tested in HEK293 cells; also: potency is read from the fitted curve at half-maximal effect; % is scaled to controls: 0 for no effect and ±100 for the full control effect; nearly all actives have a fitted effect of over 50% in size
FMDV antiviral – High Throughput Screening for Foot and Mouth Disease Virus Antivirals; actives 1.2% (n = 410,000); Potency, µM (titrated, usually from 57.9 µM), for inactives: top-dose activity change, negative = inhibition, most hits filed as inhibitors; FMDV antiviral cell-based qHTS; calls by dose curve; tested in HEK293T cells; also: read-out not given here; potency is read from the fitted curve at half-maximal effect; % is scaled to controls: 0 for no effect and ±100 for the full control effect; nearly all actives have a fitted effect of over 45% in size
SARS PLP yeast – qHTS of Yeast-based Assay for SARS-CoV PLP. actives 0.19% (n = 330,000). S. cerevisiae expressing SARS-CoV PLpro, growth rescue. AID 485353, 2010. Potency, µM (titrated, usually from 32.9 µM), for inactives: at the highest dose activity, positive = growth rescue, usual class: activators; calls by dose curve; also: potency is read from the fitted curve at half-maximal effect; 0% is about no effect; nearly all actives have a fitted effect of over 55% in size
Numbers without * were called inactive; ? = inconclusive; / = no result given; [ ] = dose if it differs, or a comment.

SMILES | Marburg entry inh | HCMV antiviral | HCV inhibitor | LASV entry inh | FMDV antiviral | SARS PLP yeast
CCOc1ccccc1NC(=O)c1cc(-c2cc(OC)c(OC)c(OC)c2)nc2ccccc12 | ? | 29 | 8.9µM* | 11µM* | -23% | -1%
COc1ccccc1C(=O)COC(=O)c1ccc(-n2cnnn2)cc1 | 1% | -18 | 10µM* | 11% | 22% | 0%
O=C(c1ccc2c(Cl)c3c(nc2c1)CCCC3)N1CCN(c2ccccc2)CC1 | -23%[46.1 µM] | 0 | / | -1%[46.1 µM] | -4% | /
CNC(=O)/C(C#N)=C\c1cc(C)n(-c2ccc(N3CCOCC3)cc2)c1C | ? | -13 | 3% | -6%[46.1 µM] | -14% | 1%
O=C(Nc1ccc(S(=O)(=O)NCC2CCCO2)cc1)c1ccc(Cl)cc1[N+](=O)[O-] (stereo unspecified) | ? | 1 | 25µM* | 6%[46.1 µM] | 25% | 1%
c1ccc(OCCCc2nc(-c3ccncc3)no2)cc1 | -23% | -6 | -27% | 13% | / | -12%
COc1ccc(OC)c2c1sc(=NC(=O)C1CC1)n2C | / | -5 | 14µM* | / | -25% | -1%
COc1ccc(S(=O)(=O)N(CC(=O)N2CCN(c3ccccc3)CC2)c2ccccc2)cc1 | 0% | 2 | ? | ? | -22% | -2%
COc1ccc(-c2csc(N3CCC(C(N)=O)(N4CCCCC4)CC3)n2)cc1 | -38% | -81* | ? | 23µM* | / | -2%
CCCNC(=O)OCc1cccnc1Sc1ccc(C)cc1 | ? | 54 | 5% | 10µM* | 46% | -11%
CCCCN(CC)C(=S)Nc1ccc2nc(N3CCN(C)CC3)cc(C)c2c1 | / | -72* | ? | / | 0% | 0%
O=C(N=Nc1c(O)[nH]c2ccc(Br)cc12)c1ccccc1-n1cccc1 | ? | ? | 18µM* | ? | ? | -12%
FC(F)(F)c1cc(-c2ccccc2)nc(-n2cc(Cl)cn2)n1 | / | -60* | ? | / | ? | 0%
COCCCNCC(O)C(F)(F)F (stereo unspecified) | 0% | -23 | 1% | -2% | -1% | 14%
Cc1cccc(C(=O)Nc2ccc(N3CCN(c4ccc(C(F)(F)F)cn4)CC3)nc2)c1 | 6% | -32 | 16% | 2% | -15% | -1%
CC(=O)Nc1c(Br)cc2c(c1Br)Cc1cc(Br)ccc1-2 | ? | 17 | ? | -20% | 3% | /
CN1C(=S)N2CCCN2C1c1ccccc1 (stereo unspecified) | 2% | -3 | -12% | 11% | -9% | -1%
CN(C)S(=O)(=O)c1cccc(NC(=S)Nc2cccc3cnccc23)c1 | ? | -72* | -26% | ? | ? | -1%
COc1ccc(C(=O)ON=C2C=C(C)C(=O)C(C)=C2)cc1 | / | -76* | 14% | / | 2% | 0%
Cc1ccc(S(=O)(=O)N2CCN(c3nn(C)c(=O)n(C)c3=O)CC2)cc1C | / | -10 | 14% | / | ? | -41%
Nc1ccc(-c2ccc3ccccc3n2)cc1 | 6.3µM* | / | / | ? | / | /
C[C@H]1CCCC(=O)CCC/C=C/c2cc(O)cc(O)c2C(=O)O1 | -8% | -99* | 8% | / | ? | -24%
CCOc1ccc(/C=C/C(=O)Nc2cccc(C(C)=O)c2)cc1 | -25% | 39 | 13µM* | 0% | -23% | 2%
Cn1c(-c2cccnc2)cc2cnc(Nc3ccc(OC(F)(F)F)cc3)cc21 | / | -60* | / | / | / | /
Cn1nnnc1Sc1ncnc2scc(-c3ccc[nH]3)c12 | / | -98* | / | / | ? | -4%
SMILES | Marburg entry inh | HCMV antiviral | HCV inhibitor | LASV entry inh | FMDV antiviral | SARS PLP yeast
OC(COc1ccc2cc(Br)ccc2c1)CN1CCN(c2ccccn2)CC1 (stereo unspecified) | ? | 44 | ? | -3% | ? | 0%
COc1cc2c(-c3ccc(O)cc3)nc3c(c(C)nn3-c3ccccc3)c2cc1OC | -15% | -72* | 11µM* | ? | 0% | 8%
CC(/C=C/c1ccccc1)=N\Nc1ccccc1[N+](=O)[O-] | ? | -73* | -15% | -4%[46.1 µM] | 21% | -2%
COc1cccc(CNS(=O)(=O)c2cc(CN3C(=O)c4cccnc4C3=O)ccc2OC)c1 | / | -21 | 15% | / | 5% | -1%
COc1ccc2c(C)cc(SCn3nnc4ccccc4c3=O)nc2c1 | -2% | -65* | -4% | -3% | -15% | -1%
Cc1ccc(S(=O)(=O)NC2CC(=O)N(c3ccc4c(c3)OCCO4)C2)cc1 (stereo unspecified) | -19% | -16 | ? | -13% | 4% | 0%
Cc1ccnc(N/C=C(/NC(=O)c2ccccc2)C(=O)NN)n1 | -5%[46.1 µM] | -82* | 10% | 1%[46.1 µM] | -5% | 1%
CCOc1ccc(Nc2cc(C)c(C#N)c3nc4ccccc4n23)cc1 | 1%[46.1 µM] | -2 | / | 2%[46.1 µM] | -20% | /
C#CCSC1=C(C#N)[C@@H](c2cccs2)C(C(=O)OCC)=C(C)N1 | 0% | / | / | / | / | /
Cc1nnc(NC(=O)c2cc(S(=O)(=O)N3CCCCC3)ccc2Cl)s1 | 12% | 0 | 11µM* | 21% | -17% | -4%
CCN(CC)Cc1c(O)ccc2c(=O)c(Oc3ccccc3OC)coc12 | 12% | -61* | 6% | 0% | -14% | 9%
Cc1ccc(C)c(N2CCN(C(=O)CC3Sc4ccccc4NC3=O)CC2)c1 (stereo unspecified) | ? | -26 | 10µM* | ? | ? | -15%
Cc1nc(NCc2c(F)cccc2F)sc1-c1ccn(CCN2CCOCC2)n1 | / | / | / | / | -11% | /
CC(C)(CO)CNc1ccn2nccc2n1 | / | -70* | / | / | -4% | /
N#Cc1cccc(NC(=O)N2CCC3(CC2)CCN(C(=O)c2ccco2)CC3)c1 | / | / | / | / | 10% | /
CC(=O)Nc1cccc(NC(=O)CSc2ncc(C(=O)Nc3ccc(F)cc3)c(=O)n2C)c1 | ? | 4 | -4% | -26% | ? | 1%
ClCC(CNCc1ccccc1)c1ccccc1 (stereo unspecified) | -7%[46.1 µM] | -26 | -14% | 23%[46.1 µM] | 1% | /
O=C(Cn1c(-c2cccs2)cc2ccccc21)NCCCN1CCN(c2cccc(Cl)c2)CC1 | / | ? | / | -3%[46.1 µM] | -25% | /
O=C(Cn1nnc(-c2ccc(F)cc2)n1)N1CCCCC1 | -1%[46.1 µM] | -38 | 10% | 11%[46.1 µM] | 7% | 1%
CC12CCC(=O)C=C1CCC1C2CCC2(C)C(c3csc(N)n3)CCC12 (stereo unspecified) | ? | -93* | 10µM* | 13µM* | 13µM* | /
